In publication PMC5540273 (PLoS ONE, 2017):

Tests used:
Settings in all cases: concentration: 1 μM,replicates: in singlicate; n = 1
[1] = test system: NEK11
[2] = test system: NEK1
[3] = test system: NEK2
[4] = test system: NEK3
[5] = test system: NEK4
[6] = test system: NEK5
[7] = test system: NEK6
[8] = test system: NEK7
[9] = test system: NEK9
[10] = test system: T1, NIK
T1 construct: gene MAP3K14
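Further: KINOMEscan kinase panel screen.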

SMILES | %Inh [1] | %Inh [2] | %Inh [3] | %Inh [4] | %Inh [5] | %Inh [6] | %Inh [7] | %Inh [8] | %Inh [9] | %Inh [10]
O=C(NOCC1CC1)c1cc(Br)c(F)c(F)c1Nc1ccc(I)cc1Cl | 0% | 0% | 0% | 43% | 0% | 0% | 0% | 0% | 0% | 0%
CCN1CCN(CCCC(=O)Nc2n[nH]c3nc(-c4ccc(O)cc4)c(Br)cc23)CC1 [SB-731579] | 0% | 0% | 0% | 18% | 0% | 0% | 0% | 5% | 22% | 27%
COc1ccc(Nc2nccc(N3CCC(NC(=O)c4cccc(C#N)c4)C3)n2)cc1 (stereo not shown) [GSK1379730] | 0% | 0% | 0% | 0% | 3% | 12% | 30% | 0% | 0% | 0%
Cn1ccc2ncnc(Oc3ccc(NC(=O)Nc4cc(C(C)(C)C)on4)c(Cl)c3)c21 | 0% | 0% | 17% | 21% | 3% | 0% | 0% | 0% | 3% | 0%
CS(=O)c1ccc(-c2coc3ccc(-c4n[nH]c(=O)o4)cc23)cc1 (stereo not shown) | 0% | 0% | 0% | 15% | 0% | 0% | 0% | 19% | 0% | 0%
CN(c1cccc(CNc2nc(Nc3ccc4c(c3)CC(=O)N4)ncc2C(F)(F)F)c1)S(C)(=O)=O | 0% | 0% | 0% | 20% | 0% | 17% | 23% | 0% | 6% | 21%
Cn1ccc2ncnc(Oc3ccc(NC(=O)Nc4ccnc(C(F)(F)F)c4)c(Cl)c3)c21 | 0% | 0% | 0% | 11% | 0% | 0% | 0% | 0% | 5% | 0%
